# Rows were chosen to be rich in hits. Some 1.5% of all compounds tested hit in one or more screens of this group.
# mIDH1 inhibitor – inhibitors of human mutant IDH1 R132H. IDH1-R132H enzyme, NADPH consumption, diaphorase/resazurin fluorescence. Potency, µM (top dose mostly 76.6 µM), without a hit: top-dose activity change, negative = inhibition, hits mostly inhibitors. 390,000 tested, 0.093% active. AID 602179; also: potency is read from the fitted curve at half-maximal effect; % is scaled to controls: 0 for no effect and ±100 for the full control effect; nearly all actives have a fitted effect of over 65% in size
#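 IDH1-R132H (0.5 ug/mL dispensed) in pH 7.5 Tris buffer was preincubated 30 min with compound, then given a substrate mix of 0.016 mM NADPH and 2 mM alpha-KG for 80 min at room temperature; remaining NADPH was read by diaphorase/resazurin fluorescence.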
# FBPA coupling cs – inhibits coupling enzyme system, counter-screen for aldolase hits; activity change, negative = inhibition, % at 58.2 µM, hits read low; coupling enzyme system counterscreen, AmpLite Red fluorescence; AID 2472; 290,000 tested, 0.67% active; in the data active = activity change below about -30%; also: % is scaled to controls: 0 for no effect and ±100 for the full control effect
#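 Activity here indicates interference with the coupling reaction, not aldolase inhibition. Compounds at 57.5 uM final met coupling enzymes for 10 min at RT; substrate and AmpLite Red detection followed, with a 525/598 nm fluorescence read after 20 min.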
# Eya2 phos inh – blocks the phosphatase activity of human Eya2 | O00167 | recombinant Eya2, OMFP fluorescence dephosphorylation (OMFP is methylfluorescein phosphate) | Potency, µM (highest dose often 76.9 µM), without a hit: at the top dose activity, negative = inhibition, usual class: inhibitors | 330,000 tested, 0.006% active; also: potency is read from the fitted curve at half-maximal effect; % is scaled to controls: 0 for no effect and ±100 for the full control effect
# Target sequence (O00167 whole entry, looked up): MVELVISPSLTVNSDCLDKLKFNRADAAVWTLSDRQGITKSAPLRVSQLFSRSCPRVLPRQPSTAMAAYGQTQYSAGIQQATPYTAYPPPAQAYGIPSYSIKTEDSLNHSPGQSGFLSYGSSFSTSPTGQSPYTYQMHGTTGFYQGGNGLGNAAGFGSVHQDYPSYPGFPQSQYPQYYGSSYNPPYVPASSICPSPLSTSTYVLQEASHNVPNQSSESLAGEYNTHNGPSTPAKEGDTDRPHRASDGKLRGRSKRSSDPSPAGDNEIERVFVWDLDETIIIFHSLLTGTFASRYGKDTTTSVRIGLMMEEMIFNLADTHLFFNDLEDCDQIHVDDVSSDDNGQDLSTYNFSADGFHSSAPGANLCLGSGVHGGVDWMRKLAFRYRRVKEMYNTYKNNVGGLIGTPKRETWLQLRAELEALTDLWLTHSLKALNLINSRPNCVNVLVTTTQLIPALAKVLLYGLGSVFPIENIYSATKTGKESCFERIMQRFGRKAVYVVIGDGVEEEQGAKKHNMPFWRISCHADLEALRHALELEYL
#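 Eya2 (0.2 uM) preincubated 10 min at ambient with compound, then OMFP substrate added at 50 uM; 10 min reaction in 50 mM HEPES pH 7.5, 50 mM NaCl, 5 uM MgCl2, 0.05% BSA, 1 mM DTT. Fluorescence read at Ex 485/Em 525 nm.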
# TrxR1 substrate – is turned over as a substrate by rat TrxR1 | purified TrxR1 substrate turnover, NADPH consumption readout | Potency, µM (doses to about 114 µM), for the others: top-dose activity change, negative = substrate turnover | 390,000 tested, 0.01% active; also: potency is read from the fitted curve at half-maximal effect; % is scaled to controls: 0 for no effect and ±100 for the full control effect; nearly all actives have a fitted effect of over 50% in size
#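 Rat TrxR1, dispensed at 90 nM, was prereduced with 400 uM NADPH (final) for 5 min at ~22 deg C, then incubated with compound 15 min before 400 uM selenite. A first-read NADPH fluorescence drop versus no-compound background flagged substrates.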
# TrxR1 inh – blocks rat thioredoxin reductase 1; recombinant rTrxR1, NADPH fluorescence consumption, selenite substrate; 390,000 tested, 1% active; Potency, µM (doses to about 114 µM), for inactives: top-dose activity change, negative = inhibition, usual class: inhibitors; O89049; also: potency is read from the fitted curve at half-maximal effect; % is scaled to controls: 0 for no effect and ±100 for the full control effect; nearly all actives have a fitted effect of over 65% in size
#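 Rat TrxR1 (90 nM in the dispensed reagent) was pre-reduced with 400 uM NADPH for 5 min at room temperature, then incubated with compound for 15 min. After 400 uM selenite was added, NADPH fluorescence (Ex 340/Em 450 nm) was followed for 8 min.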
# Resorufin autofl – counter-screen for mutant IDH1 inhibitors: fluorescence interference; 750 tested, under 10 active; AID 623980; shares compounds with mIDH1 inhibitor; inhibition of signal, % at 51.2 µM; Resorufin detection reagent fluorescence interference, cell-free;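 also: 0% = wells with normal resorufin and full inhibition = wells lacking resorufin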
# WT IDH1 inh – inhibits human wild-type IDH1, mutant selectivity check; Potency, µM (top dose mostly 115 µM), for inactives: at the highest dose activity change, negative = inhibition, most hits filed as inhibitors; AID 623995; 750 tested, 9% active; shares compounds with mIDH1 inhibitor; WT IDH1 enzyme, NADPH diaphorase/resazurin fluorescence;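 also: potency is read from the fitted curve at half-maximal effect; 0% = full WT IDH1 enzyme control and full inhibition = no enzyme wells; nearly all actives have a fitted effect of over 55% in size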
# mIDH1 confirm – inhibits human mutant IDH1 enzyme in cherrypick confirmation; Potency, µM (titrated, usually from 76.6 µM), without a hit: at the highest dose activity change, negative = inhibition, most hits filed as inhibitors; IDH1 R132H enzyme, NADPH diaphorase/resazurin fluorescence; 750 tested, 83% active; shares compounds with mIDH1 inhibitor; also: potency is read from the fitted curve at half-maximal effect; nearly all actives have a fitted effect of over 50% in size
# An asterisk follows results filed as active; ? = inconclusive; · = no result given; [ ] = another dose, or the depositor's remark. Unless noted, calls follow the shape of the dose curve; as a rule, active = well fitted curve in the direction sought with a large enough effect; inconclusive = small, poorly fitted or top-dose-only effect, or another doubt; inactive = no such curve, though single readings can be large; an effect the other way counts as inactive or inconclusive.
SMILES,mIDH1 inhibitor,FBPA coupling cs,Eya2 phos inh,TrxR1 substrate,TrxR1 inh,Resorufin autofl,WT IDH1 inh,mIDH1 confirm
COc1ccc(C(C(=O)NC2CCCCC2)N(C(=O)c2ccco2)c2ccccc2OC)cc1 (centres undefined),0%,-5,-4%,11%[0.457 µM],3%,·,·,·
CCOCC,·,0,·,·,·,·,·,·
O=C(NC1CCCCC1)C(c1ccc(F)cc1)N(C(=O)c1cccs1)c1ccc2c(c1)OCO2 (centres undefined),?,6,6%,7%,35%,0,-9%,7.9µM*
CSC1=C(C#N)C(c2ccccc2C)C(C#N)=C(N)N1 (centres undefined),?,12,12%,-4%,50µM*,6,116%,45µM*
NNC(=O)CSc1c(-c2ccccc2)c2cc(Cl)ccc2[nH]c1=O,?,-3,-4%,-5%,-3%,-14,-19%,-25%
CC/C(=C\C1CCCCC1)C(NP(=O)(c1ccccc1)c1ccccc1)c1ccccc1 (centres undefined),28µM*,-2,-2%,0%,7%,-7,1%,22µM*
C=CCn1c(SCC(=O)NCc2ccco2)nnc1-c1cccc(N(C)C)c1,·,·,·,1%,-7%,·,·,·
COc1ccc(CN2CC[C@H]3C=CC[C@@H](C(=O)NCc4cccnc4)[C@H]3C2=O)cc1OC,·,·,·,-1%,-16%,·,·,·
Cc1c(C#N)c(NC(=O)CCl)n(Cc2ccc(F)cc2)c1C,1%,0,5%,3%,?,·,·,·
CC1(C)C=Cc2c(c3c(c4c(=O)c(-c5ccc(O)cc5)coc24)OC(C)(C)CC3)O1,40µM*,-3,2%,-4%,-9%,9,-14%,25µM*
CC1CCN2c3cc(Cl)ccc3CC3(C(=O)OC(C)(C)OC3=O)C2C1 (centres undefined),·,·,·,-2%,7%,·,·,·
Cc1ccc2cc(C(c3nnnn3CC3CCCO3)N3CCCC4(CCCCC4)C3)c(=O)[nH]c2c1 (centres undefined),-5%,·,·,-6%,-19%,·,·,·
CCC1C2CN(C(C)=O)CC=C2C(C#N)=C(N)C1(C#N)C#N (centres undefined),?,-2,18%,11%,?,-8,38%,45µM*
CNC(=O)C12N=CNN=C1N(C)C(=O)N2C (centres undefined),4%,2,-3%,6%[57.1 µM],19%[57.1 µM],·,·,·
c1nc(SSc2ncc3n[nH]nc3n2)nc2n[nH]nc12,·,·,·,-24%,?,·,·,·
CCOC(=O)c1c(NC(=O)CN2CCOCC2)sc2c1CCCC2,26µM*,0,-10%[15.4 µM],-11%,-27%,-7,-10%,20µM*
COc1ccc(C2CC(c3ccccc3)Oc3cc4c(cc32)OCO4)cc1 (centres undefined),·,-23,·,-8%,-16%,·,·,·
CC1=NOC(=O)/C1=C\c1ccc(-c2ccc(Br)cc2)o1,21µM*,1,16%,-5%[57.1 µM],-33%,1,?,22µM*
Cc1noc(NS(=O)(=O)c2ccc(NS(=O)(=O)c3ccc(C(C)(C)C)cc3)cc2)c1C,40µM*,·,·,·,·,9,-7%,11µM*
N#CCCCN1C(=O)C(O)(CC(=O)c2ccc3c(c2)OCCO3)c2ccccc21 (centres undefined),6%,1,16%,-7%,-3%,·,·,·
